# Results: PubChem BioAssay (Tox21)
# Records with an inconclusive call do not appear. The source made the active and inactive calls. Calls come from the whole dose curve; as a rule, active = well fitted inhibition curve with a large enough effect in the signal ratio in the repeat runs (not every such curve was filed as active); inconclusive = weak or mixed curves, or effect the other way; inactive = no such curve, though single readings can be large or run the other way; the % refers to the signal ratio.
# Target: Vitamin D3 receptor (Homo sapiens) (UniProt P11473)
# Assay: qHTS assay to identify small molecule antagonists of the vitamin D receptor (VDR) signaling pathway (AID 743223)
# Conditions: VDR-UAS-bla HEK293T, beta-lactamase FRET ratio, 16 h; series mostly up to 61 µM; activity change, negative = inhibition: at the top concentration
# From the text: U.S. Tox21 Program National Center for Advancing Translational Sciences [NCATS] NIH Chemical Genomics Center [NCGC] U.S. Environmental Protection Agency [EPA] National Institutes of Environmental Health Sciences [NIEHS] National Toxicology Program [NTP] U.S. Food and Drug Administration [FDA] Tox21 Assay Overview: The vitamin D receptor (VDR), a member of nuclear hormone receptor superfamily, plays a critical role in calcium homeostasis and bone metabolism. It is also involved in cell differentiation and growth, and thrombogenicity.
# Tox21 Assay Protocol Summary: VDR-bla cells were dispensed at 2,000 cells/5 uL of assay medium per well into black wall/clear-bottom 1536-well plates using a Multidrop Combi (Thermo Fisher Scientific, Waltham, MA) dispenser. After the assay plates were incubated at a 37C and 5% CO2 for 4 h, 23 nL of compounds dissolved in DMSO, positive controls or DMSO only was transferred to the assay plate by a Pintool station (Kalypsys, San Diego, CA), followed by addition of 1 uL of 1alpha, 25-Dihydroxy Vitamin D3 (3 nM, final concentration in the wells) using a Bioraptr Flying Reagent Dispenser (FRD) workstation (Beckman Coulter, Indianapolis, IN). The plates were incubated at 37C and 5% CO2 for 16 h, and then 1 uL of LiveBLAzerTM B/G FRET substrate was added using a Bioraptr FRD. The plates were incubated at room temperature for 2 h and fluorescence intensity was measured by an Envision plate reader (PerkinElmer, Shelton, CT).
# % is set by controls: 0 for no effect and ±100 for the full control effect.
# Sequence of Vitamin D3 receptor (Homo sapiens) (P11473 whole entry, looked up): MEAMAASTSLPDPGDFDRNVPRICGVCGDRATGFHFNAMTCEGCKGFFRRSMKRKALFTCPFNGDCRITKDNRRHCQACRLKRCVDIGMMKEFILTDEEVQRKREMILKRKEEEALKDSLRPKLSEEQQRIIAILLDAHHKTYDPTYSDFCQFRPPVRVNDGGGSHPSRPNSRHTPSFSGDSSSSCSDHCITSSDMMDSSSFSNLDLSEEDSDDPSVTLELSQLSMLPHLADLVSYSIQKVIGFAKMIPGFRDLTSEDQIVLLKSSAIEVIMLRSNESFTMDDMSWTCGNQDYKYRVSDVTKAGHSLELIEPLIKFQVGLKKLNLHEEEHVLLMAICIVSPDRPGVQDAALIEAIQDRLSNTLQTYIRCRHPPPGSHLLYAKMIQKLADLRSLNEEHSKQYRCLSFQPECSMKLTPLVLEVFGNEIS
Compound,outcome,"activity change, negative = inhibition"
c1ccc2c(c1)Oc1ccccc1S2,inactive,–
O=CCCCC=O,inactive,–
COC(=O)c1ccccc1,–,-7.53% (inactive)
Cc1cccc([N+](=O)[O-])c1C,inactive,–
CC(=O)O[C@]1(C(C)=O)CC[C@H]2[C@@H]3C=C(Cl)C4=CC(=O)[C@@H]5C[C@@H]5[C@]4(C)[C@H]3CC[C@@]21C,–,-10.5% (inactive)
Cc1cccc(N(C)C(=S)Oc2ccc3ccccc3c2)c1,inactive,–
CC(C)Oc1ccc2c(=O)c(-c3ccccc3)coc2c1,inactive,–
O=C1c2cccc(O)c2C(=O)c2c(O)cccc21,inactive,–
O=Cc1ccccc1O,inactive,–
CCC(C)CO (stereo not given),–,-4.61% [at 78.8 µM] (inactive)
COC(C)COC(C)COC(C)CO (stereo not given),inactive,–
S=C(NC1CCCCC1)NC1CCCCC1,inactive,–
CCC(C)OC(=O)c1ccc(O)cc1 (stereo not given),inactive,–
OC(CCl)CCl,–,9.67% [at 78.8 µM] (inactive)
c1cc(-c2ccncc2)ccn1,–,-4.55% [at 78.8 µM] (inactive)
O=CCc1ccccc1,inactive,–
C[Si](C)(C)O[Si](C)(C)C,–,-3.04% (inactive)
NNc1ccc(C(=O)O)cc1,inactive,–
COc1ccc(OC)c(C(O)CNC(=O)CN)c1 (stereo not given),–,-16.7% (inactive)
C/C=C/C(=O)O,–,-11.7% (inactive)

Compound,outcome,"activity change, negative = inhibition"
CNCCCC12CCC(c3ccccc31)c1ccccc12,–,-16.6% (inactive)
CCCCC(CC)COP(=O)(OCC(CC)CCCC)OCC(CC)CCCC (stereo not given),inactive,–
CCCCOCCOCCO,–,9.54% [at 78.8 µM] (inactive)
O=C(O)c1ccccc1Nc1cccc(C(F)(F)F)c1,–,16.6% (inactive)
COc1ccccc1/C=C/C=O,inactive,–
CC(=O)CC/C=C(\C)CCC=C(C)C,–,3.87% (inactive)
C#C[C@]1(O)CC[C@H]2[C@@H]3CCc4cc(OC)ccc4[C@H]3CC[C@@]21C,–,-3.64% (inactive)
Cc1ncc[nH]1,inactive,–
O=C(/C=C/C=C/c1ccc2c(c1)OCO2)N1CCCCC1,inactive,–
Nc1ccc(S(=O)(=O)Nc2cnc3ccccc3n2)cc1,–,3.32% (inactive)
CC(C)CC(C)(O)C#CC(C)(O)CC(C)C (stereo not given),inactive,–
CN(C)CCC=C1c2ccccc2CCc2ccccc21,–,-0.589% (inactive)
Cc1ccc2c(n1)Oc1ccc(C(C)C(=O)OCC(=O)N(C)C)cc1C2 (stereo not given),–,-2.86% (inactive)
CCCCNS(=O)(=O)c1ccccc1,inactive,–
CCCCc1oc2ccccc2c1C(=O)c1cc(I)c(OCCN(CC)CC)c(I)c1,–,-26% (inactive)
c1ccc(Nc2ccccc2)cc1,–,1.34% (inactive)
CN(C)c1nc(N(C)C)nc(N(C)C)n1,inactive,–
NC=O,inactive,–
c1ccc2c(c1)c1cccc3ccc4cccc2c4c31,inactive,–
O=C(OCc1ccccc1)c1ccccc1O,–,15.6% (inactive)
